Structures are written as SMILES. Compounds without any hit were thinned out: in the full panel of roughly 83,000, 20% have a hit.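 Each cell line was grown in a 96-well plate and treated with one concentration of compound for 48 hours. Values below 10 were considered active.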 Values without a mark were called inactive. The source made the active and inactive calls.

From PubChem BioAssay (NCI) come the findings set out here.

Common to all, as to assay: NCI-60 one-dose screen, 48 h (100 = growth as untreated, 0 = no growth, -100 = all killed)
What all share (details): 10 µM unless noted

In test [1] the test system is NCI-H23 lung.
Test [2] deals with NCI-H460 lung.
The subject of test [3] is 786-0 renal.
Test [4] has as its system DU-145 prostate.
The test system of test [5] is MDA-MB-231 breast.
In test [6] the test system is SF-268 CNS.
Test [7] deals with SF-539 CNS.
In test [8] the test system is M14 melanoma.
In test [9] the test system is SNB-75 CNS.
Test [10] relates to PC-3 prostate.
Test [11] concerns UACC-62 melanoma.
The subject of test [12] is SK-MEL-28 melanoma.
Test [13] has as its system ACHN renal.
In test [14] the test system is OVCAR-5 ovarian.
The test system of test [15] is OVCAR-3 ovarian.
Test [16] concerns NCI/ADR-RES ovarian.
The test system of test [17] is SW-620 colon.
Test [18] relates to MCF7 breast.
Test [19] concerns HCT-116 colon.
For test [20], the system named is KM12 colon.

Take `COc1ccc(CN2CCN(Cc3ccccc3)CC2)c(O)c1`: the growth is 94.8% in [1]; 97% in [2]; 95% in test [3]; 97.4% in test [4]; 104% in test [5]; 100% in test [6]. Further, the growth is 117% in [7]; 89.5% in test [8]; 89.8% in test [9]; 86.2% in test [10]; 96.2% in test [11]; 115% in test [12]. The growth is 87.5% in test [13]; 101% in test [14]; 81.1% in test [15]; 83.4% in test [16]; 98.5% in test [17]; 99.7% in [18]. Moreover, the growth was 83.4% in test [19] and 100% in test [20].

On to `CC(=O)O[C@@H]1C2=C(C)C3(CC3)[C@@](C)(O)C(=O)C2=C[C@@]1(C)CO`, for which the growth is -33.2% (active) in test [1]; 2.34% (active) in test [2]; 0.386% (active) in test [3]; 5.53% (active) in [4]; -2.64% (active) in test [5]; 6.35% (active) in test [6]. Also, the growth is -33.1% (active) in test [7]; -48.6% (active) in [8]; -85.7% (active) in [9]; 6.46% (active) in test [10]; -69.8% (active) in test [11]; -28.8% (active) in test [12]. For the same compound, the growth in [13] is -6.63% (active); in test [14], 4.7% (active); in test [15] it was -9.99% (active); in [16], -5.59% (active); in test [17] it was 4.27% (active); in [18] it was 1.42% (active). In addition, the growth in test [19] was 6.86% (active); in [20], 0.46% (active).

On to `O=C(N/N=C/c1ccc([N+](=O)[O-])o1)c1cc([N+](=O)[O-])cc([N+](=O)[O-])c1O`, for which the growth was 94.1% in test [1]; 105% in test [2]; 106% in test [3]; 111% in test [4]; 93.5% in test [5]; 101% in test [6]. Also, the growth in test [7] was 112%; in [8], 102%; in test [9], 83%; in test [10], 85.9%; in test [11], 88.9%; in test [12], 113%. The growth in [13] is 90.6%; in test [14] it was 114%; in [15], 113%; in test [16] it was 89.1%; in [17], 102%; in test [18] it was 84.6%. The growth in [19] is 92.6%; in [20], 99.7%.
